Article PMC12431657, “Discovery and mechanistic insights of dibenzoylmethane as a broad spectrum inhibitor of coronavirus” (PLOS Pathogens, 2025)
Counter-ions that a name gives are not always drawn. Like-named read-outs stand apart in the source and are kept apart here. Among all 3,300 compounds or so, about 95 (3%) showed an effect of 50% or more. The entries come from a sample that favours strong results as a whole.

System: HCoV-229E
Design: species or system Huh-7; HTS, protection from HCoV-229E induced cell death, luminescent cell viability (CellCounting-Lite 2.0), inhibition rate
Settings: 24 h post infection, 1 h compound pre-incubation, 10 µM, inhibitor

| Compound | 229E Inhibition rate [%] | 229E Inhibition rate (229E Inhibition rate, 24 h) [%] |
| --- | --- | --- |
| CC1=COC(=O)[C@H]2[C@@H]1CC[C@@H]2C [4aα,7α,7aα-Nepetalactone] | 8.3 | – |
| CC(=O)CCc1ccc(O[C@@H]2O[C@H](CO)[C@@H](O)[C@H](O)[C@H]2O)cc1 [Raspberry ketone glucoside] | 19.3 | – |
| C=C[C@H]1CN2CC[C@]3(C(=O)Nc4ccccc43)[C@@H]2C[C@@H]1/C(=C\OC)C(=O)OC [Corynoxeine] | 15.2 | – |
| CC[C@]12CCCN3CCc4c(n(c5ccccc45)C(=O)C1)[C@@H]32 [Vinburnine] | 22.5 | – |
| CCOC(=O)C1=C[C@]2(CC)CCCN3CCc4c(n1c1ccccc41)[C@@H]32 [Vinpocetine] | 50 | – |
| CC[C@]12CCCN3CCc4c(n(c5ccccc45)[C@@](O)(C(=O)OC)C1)[C@@H]32 [Vincamine] | 16.6 | – |
| C/C=C(/C)C(=O)O[C@H]1c2cc3c(c4c2[C@@]2(CO4)C(=O)C(OC)=C(OC)C=C2C[C@@H](C)[C@H]1C)OCO3 [Heteroclitin D] | 47.7 | – |
| COc1cc2oc(=O)ccc2cc1CC=C(C)C [Suberosin] | 15.6 | – |
| COC(=O)CC[C@@H](C)[C@H]1CC[C@H]2[C@@H]3[C@H](O)C[C@@H]4C[C@H](O)CC[C@]4(C)[C@H]3C[C@H](O)[C@]12C [Methyl cholate] | 54.9 | – |
| COc1c(/C=C/C(=O)c2ccc(O)cc2)ccc(O)c1CC=C(C)C [Licochalcone C] | 5 | – |
| CC(=O)NCC(=O)O [N-Acetylglycine] | 10.2 | – |
| COc1c(CC=C(C)C)c(O)cc2oc(=O)c(-c3ccc(O)cc3O)cc12 [Glycycoumarin] | 5.6 | – |
| COc1c(CC=C(C)C)c(O)cc2oc(=O)c3c4ccc(O)cc4oc3c12 [Neoglycyrol] | 90.8 | – |
| CC(C)=CCc1cc2c(cc1O)oc(=O)c1c3ccc(O)cc3oc21 [Psoralidin] | 43.7 | – |
| C[n+]1cccc(C(=O)[O-])c1 [Trigonelline (chloride)] | – | 13.3 |
| CC1=C2[C@@H](OC1=O)[C@H](O)[C@]13[C@H]4C[C@@H](C(C)(C)C)[C@]15[C@@H](OC(=O)[C@@H]5O)O[C@@]23C(=O)O4 [Ginkgolide K] | 62 | – |
| C[C@@H]1C(=O)O[C@H]2[C@H](O)[C@@]34[C@H]5C[C@@H](C(C)(C)C)[C@]36[C@@H](OC(=O)[C@@H]6O)O[C@@]4(C(=O)O5)[C@@]12O [Ginkgolide B] | 25.6 | – |
| C[C@@H]1C(=O)O[C@H]2C[C@@]34[C@H]5C[C@@H](C(C)(C)C)[C@]36[C@@H](OC(=O)[C@@H]6O)O[C@@]4(C(=O)O5)[C@]21O [Ginkgolide A] | 11.6 | – |
| OC[C@H]1O[C@@](CO)(OC[C@@]2(OC[C@@]3(OC[C@@]4(OC[C@@]5(OC[C@@]6(OC[C@@]7(OC[C@@]8(O[C@H]9O[C@H](CO)[C@@H](O)[C@H](O)[C@H]9O)O[C@H](CO)[C@@H](O)[C@@H]8O)O[C@H](CO)[C@@H](O)[C@@H]7O)O[C@H](CO)[C@@H](O)[C@@H]6O)O[C@H](CO)[C@@H](O)[C@@H]5O)O[C@H](CO)[C@@H](O)[C@@H]4O)O[C@H](CO)[C@@H](O)[C@@H]3O)O[C@H](CO)[C@@H](O)[C@@H]2O)[C@@H](O)[C@@H]1O [Fructo-oligosaccharide DP9/GF8] | 41 | – |

| Compound | 229E Inhibition rate [%] | 229E Inhibition rate (229E Inhibition rate, 24 h) [%] |
| --- | --- | --- |
| CCc1ccc(O)cc1O [4-Ethylresorcinol] | 19.1 | – |
| CC(C)=CCC1=CC(=O)c2ccccc2C1=O [Deoxylapachol] | 8.4 | – |
| CC(C)=CCC/C(C)=C/CC/C(C)=C/CC/C(C)=C/CC1=C(C)C(=O)c2ccccc2C1=O [Menaquinone-4] | 4.1 | – |
| CC(C)=CCC1=C(O)C(=O)c2ccccc2C1=O [Lapachol] | 54.4 | – |
| C[C@@H]1O[C@@H](O[C@H]2[C@H](O[C@H]3CC[C@@]4(C)[C@@H](CC[C@]5(C)[C@@H]4CC=C4[C@@H]6CC(C)(C)CC[C@]6(C(=O)O)CC[C@]45C)[C@]3(C)CO)OC[C@H](O)[C@@H]2O)[C@H](O)[C@H](O[C@@H]2O[C@H](CO)[C@@H](O[C@@H]3O[C@H](CO)[C@@H](O)[C@H](O)[C@H]3O)[C@H](O)[C@H]2O)[C@H]1O [Macranthoside B] | 9.3 | – |
| NCCc1cc(O)c(O)c(O)c1 [5-Hydroxydopamine hydrochloride] | 11.7 | – |
| O=P(O)(O)OC(CO)CO [β-Glycerophosphate (disodium salt hydrate)] | 11.7 | – |
| COc1cc(OC)c(CCC(=O)c2ccc(O)cc2)c(OC)c1 [Loureirin B] | 16 | – |
| Oc1cc2cc[nH]c2cc1O [5,6-Dihydroxyindole] | 1.6 | – |
| CC(=O)O[C@@H]1C[C@H](O)[C@@]23CO[C@@H](O)[C@]1(C)[C@@H]2C[C@@H](O)[C@]1(C)[C@@H]3C(=O)[C@H](OC(C)=O)[C@@]2(C)[C@H](c3ccoc3)C[C@H]3O[C@]321 [Toosendanin] | 23.4 | – |
| C[C@@H](CO[C@@H]1O[C@H](CO)[C@@H](O)[C@H](O)[C@H]1O)[C@@H]1CC[C@@]2(CC[C@]3(C)[C@H](CC[C@@H]4[C@@]5(C)CC[C@H](O[C@@H]6O[C@H](CO)[C@@H](O)[C@H](O)[C@H]6O[C@@H]6OC[C@@H](O)[C@H](O)[C@H]6O)[C@@](C)(CO[C@@H]6O[C@H](CO)[C@@H](O)[C@H](O)[C@H]6O)[C@@H]5CC[C@]43C)[C@H]2O)CO1 [Hosenkoside M] | 10.1 | – |
| C[C@H](CO[C@@H]1O[C@H](CO)[C@@H](O)[C@H](O)[C@H]1O)[C@H]1CC[C@@]2(CC[C@]3(C)[C@H](CC[C@@H]4[C@@]5(C)CC[C@H](O[C@@H]6O[C@H](CO)[C@@H](O)[C@H](O)[C@H]6O[C@@H]6O[C@H](CO)[C@@H](O)[C@H](O)[C@H]6O)[C@@](C)(CO)[C@@H]5CC[C@]43C)[C@H]2O)CO1 [Hosenkoside B] | 10.3 | – |
| C[C@@H](CO[C@@H]1O[C@H](CO)[C@@H](O)[C@H](O)[C@H]1O)[C@@H]1CC[C@@]2(CC[C@]3(C)[C@H](CC[C@@H]4[C@@]5(C)CC[C@H](O[C@@H]6O[C@H](CO)[C@@H](O)[C@H](O)[C@H]6O[C@@H]6O[C@H](CO)[C@@H](O)[C@H](O)[C@H]6O)[C@@](C)(CO[C@@H]6O[C@H](CO)[C@@H](O)[C@H](O)[C@H]6O)[C@@H]5CC[C@]43C)[C@H]2O)CO1 [Hosenkoside K] | 58.2 | – |
| O=C(O)C(=O)Cc1ccc(O)cc1 [4-Hydroxyphenylpyruvic acid] | 21.1 | – |
| O=C(O)Cc1ccc(O)c(O)c1 [3,4-Dihydroxybenzeneacetic acid] | 39.5 | – |
| O=C(O)Cc1ccc(O)cc1 [4-Hydroxyphenylacetic acid] | 52.1 | – |
| CN(C)CC(=O)O [N-Methylsarcosine] | 11.2 | – |
| COc1cc(/C=C/C(=O)OC(C)C)ccc1O [Isopropyl ferulate] | 36.5 | – |
| C[C@@H]1O[C@@H](Oc2cc(O)c3c(c2)O[C@H](c2ccc(O)c(O)c2)[C@@H](O)C3=O)[C@H](O)[C@H](O)[C@H]1O [Taxifolin 7-O-rhamnoside] | 9.6 | – |
| C[C@H](CC[C@@H](O)C(C)(C)O)[C@H]1CC[C@@]2(C)[C@@H]3CC=C4[C@@H](CC[C@H](O)C4(C)C)[C@]3(C)C(=O)C[C@]12C [Bryodulcosigenin] | 12.5 | – |
| COc1cc2ccc(=O)oc2c(O[C@@H]2O[C@H](CO)[C@@H](O)[C@H](O)[C@H]2O)c1O [Fraxin] | 10.9 | – |
